For 20 molecules, activity change, negative = inhibition, Potency and activity, negative = inhibition results are on record in PubChem BioAssay (NCATS).

Molecules are shown by their SMILES. Several values for one entry are separate records, joined by “and”; a condition that tells them apart may be missing. Equal entries are not always repeated. Values without a mark were called inactive. Results filed as inconclusive are left out. Activity calls are given as the source filed them. Unless noted, calls follow the shape of the dose curve; as a rule, active = well fitted curve in either direction with a large enough effect (not every such curve was filed as active); inconclusive = small, poorly fitted or top-dose-only effect, or another doubt; inactive = flat fitted curve, though single readings scatter.

A short description of experiment [1]: AP1 Signaling Pathway (AID 357).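 Also: ME-180 reporter cells stimulated with EGF at its EC50 level; % is scaled to controls: 0 for no effect and ±100 for the full control effect.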 To be noted: ME-180 AP-1-bla reporter, EGF-induced, beta-lactamase ratio, 5 h; at 17.2 µM (top of the series) unless noted. The essentials:
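Titration-series screen for positive or negative modulators of EC50 EGF-induced signaling in ME-180 cells carrying an AP-1-driven beta-lactamase reporter. After 5 hours at 37 degrees Celsius, CCF4 460nm/530nm emission ratio gave %Activity; AC50 values derived.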

The target in experiment [2] is Cytochrome P450 1A2 (Homo sapiens) (UniProt P05177). The experiment in a line: p450-cyp1a2 (AID 410; calls by dose curve; also: potency is read from the fitted curve at half-maximal effect;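 as to activity change, negative = inhibition: -100% = full effect of reference inhibitor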). The procedure, abridged:
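Inhibition was calculated relative to 57 uM furafylline (full inhibition). The reaction used human CYP1A2 at 20nM with Luciferin-ME at its Km, 100uM, driven by an NADPH-regenerating system for 60 min at room temperature.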

Experiment [3] in a line: Stat Signaling Pathway (AID 446).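 Also: ME-180 cervical cancer cells given 40 pM IL-6 alongside compound; SIE-controlled beta-lactamase reporter measured as 460/530 nm FRET emission ratio; % is scaled to controls: 0 for no effect and ±100 for the full control effect.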 The note with it: ME-180 (cervical carcinoma) SIE beta-lactamase reporter, IL-6 stimulated, 5 h; at 17.2 µM (top of the series) unless noted. The procedure, abridged:
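IL-6/STAT signaling read in ME-180 cells via an SIE beta-lactamase reporter. Stimulus was 40 pM IL-6 (its AC50) for 5 hrs, so both activation and inhibition register.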

For experiment [4], the target named is Glucocorticoid receptor (Homo sapiens) (UniProt P04150). Kind of experiment: GR-GFP Redistribution (AID 450;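 active = compounds whose dose series gives a full or clear partial fitted curve of increased nuclear translocation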; also: potency is read from the fitted curve at half-maximal effect). The note with it: U2OS GR-GFP nuclear translocation, laser cytometry, 2 h.
Experiment [5] can be described thus: Cell Viability - BJ (AID 421; calls by dose curve;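 also: potency is read from the fitted curve at half-maximal effect; cells exposed to compound for 40 hours at 37 °C before readout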). To be noted: BJ fibroblast viability, qHTS. The procedure, abridged:
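Quantitative HTS: ATP depletion in BJ cells after 40 hr compound exposure in complete culture medium, detected with CellTiter-Glo; AC50 from standard Hill fits.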
On the technique in general: In qHTS, concentration-response curves come from the screen itself.

Experiment [6] is described as follows: Cell Viability - Jurkat (AID 426;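 active = dose-dependent loss of cell ATP signal giving a full or clear fitted curve, ranked by lower potency value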;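 also: potency is read from the fitted curve at half-maximal effect; cells exposed to compound for 40 hours at 37 °C before ATP read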). To be noted: qHTS. The procedure, abridged:
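Seed 5000 Jurkat E6-1 cells/well; add compound; incubate 40 hr at 37 °C; add CellTiter-Glo; wait 20 min at room temperature; read luminescence. Fit concentration-response with Hill equation for AC50.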

Experiment [7] in a line: Cell Viability - Hek293 (AID 427;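 active = compounds whose dose-response curve shows a full or clear partial loss of cell viability, called from curve shape rather than a numeric limit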;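 also: potency is read from the fitted curve at half-maximal effect; cells exposed to compound for 40 hours at 37 °C before reading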). To be noted: qHTS. The procedure, abridged:
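AC50 values derive from Hill-modelled concentration-response of ATP-based luminescence, normalized between DMSO-only and 100 uM tamoxifen controls. Cells were exposed in complete culture medium for 40 hr at 37 °C before detection.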

Experiment [8] is described as follows: Cell Viability - HepG2 (AID 433; calls by dose curve;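 also: potency is read from the fitted curve at half-maximal effect; potency for ATP loss meaning cytotoxicity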). The note with it: qHTS. The essentials: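 Cytotoxicity is scored as loss of intracellular ATP in HepG2 cells exposed to compounds for 40 h. Concentration-response curves, normalized to DMSO and 100 uM tamoxifen, give AC50 values.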
Experiment [9] can be described thus: Cell Viability - MRC5 (AID 434; calls by dose curve;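 also: potency is read from the fitted curve at half-maximal effect; cells exposed to compound for 40 hours at 37 °C; potency reflects cytotoxicity seen as loss of intracellular ATP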). The note with it: MRC5 lung fibroblast viability, qHTS. The procedure, abridged: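 MRC5 normal human lung fibroblasts (1500/well) were treated with compounds for 40 hr at 37 °C in complete medium, and viable cells were measured as intracellular ATP by CellTiter-Glo luminescence. AC50 came from Hill fits, normalized to DMSO and 100 uM tamoxifen.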

Experiment [10] is described as follows: Cell Viability - SK-N-SH (AID 435; calls by dose curve;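 also: potency is read from the fitted curve at half-maximal effect; compound exposure lasted 40 h at 37 °C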). The note with it: SK-N-SH neuroblastoma cell viability qHTS. The essentials: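 Cells seeded at 1500 per well and incubated 5 hr at 37 °C. Compound added, then 40 hr at 37 °C. CellTiter-Glo added, 20 min at room temperature, luminescence read.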

Glucocorticoid receptor (Homo sapiens), sequence (P04150 whole entry, looked up): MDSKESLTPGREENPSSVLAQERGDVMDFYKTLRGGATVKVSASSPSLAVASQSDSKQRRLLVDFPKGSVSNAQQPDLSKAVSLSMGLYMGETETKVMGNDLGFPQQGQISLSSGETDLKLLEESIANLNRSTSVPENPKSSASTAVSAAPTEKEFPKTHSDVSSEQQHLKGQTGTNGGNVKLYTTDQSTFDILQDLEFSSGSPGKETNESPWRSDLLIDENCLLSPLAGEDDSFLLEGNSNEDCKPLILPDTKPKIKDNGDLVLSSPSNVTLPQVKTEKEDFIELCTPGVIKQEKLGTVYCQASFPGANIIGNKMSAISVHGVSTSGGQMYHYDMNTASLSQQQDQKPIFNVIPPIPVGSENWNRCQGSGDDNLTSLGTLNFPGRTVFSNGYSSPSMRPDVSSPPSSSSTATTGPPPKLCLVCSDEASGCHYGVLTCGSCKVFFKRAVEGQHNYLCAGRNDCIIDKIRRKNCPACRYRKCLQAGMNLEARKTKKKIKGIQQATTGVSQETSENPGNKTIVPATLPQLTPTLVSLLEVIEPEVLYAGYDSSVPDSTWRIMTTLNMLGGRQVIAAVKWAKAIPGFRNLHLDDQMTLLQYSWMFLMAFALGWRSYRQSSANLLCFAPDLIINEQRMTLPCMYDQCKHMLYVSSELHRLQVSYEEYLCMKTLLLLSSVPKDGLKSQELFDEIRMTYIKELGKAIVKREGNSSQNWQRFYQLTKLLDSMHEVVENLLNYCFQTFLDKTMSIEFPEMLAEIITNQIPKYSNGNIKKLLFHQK
Cytochrome P450 1A2 (Homo sapiens), sequence (P05177 whole entry, looked up): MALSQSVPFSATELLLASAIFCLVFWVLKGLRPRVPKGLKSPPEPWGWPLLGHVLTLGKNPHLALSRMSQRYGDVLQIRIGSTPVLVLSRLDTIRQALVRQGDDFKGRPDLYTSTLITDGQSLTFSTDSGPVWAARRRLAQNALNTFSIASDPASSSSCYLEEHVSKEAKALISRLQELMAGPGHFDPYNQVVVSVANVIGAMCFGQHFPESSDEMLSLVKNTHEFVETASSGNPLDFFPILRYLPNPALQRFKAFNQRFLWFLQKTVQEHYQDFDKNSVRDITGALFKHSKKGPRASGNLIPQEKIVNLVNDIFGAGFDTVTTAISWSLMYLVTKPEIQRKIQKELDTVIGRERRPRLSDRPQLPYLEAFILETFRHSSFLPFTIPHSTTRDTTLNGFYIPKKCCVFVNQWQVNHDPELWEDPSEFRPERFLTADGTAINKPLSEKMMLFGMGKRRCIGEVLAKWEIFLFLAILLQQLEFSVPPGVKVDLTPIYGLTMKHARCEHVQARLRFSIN

For the molecule `COc1ccc2c(c1)c(CC(=O)OCC(=O)O)c(C)n2C(=O)c1ccc(Cl)cc1`, the activity change, negative = inhibition in [1] is -9.7% and -8.22%. In experiment [2], the Potency entry was “inactive”. Besides, the activity, negative = inhibition in experiment [3] is 1.57% and -16%. The Potency in experiment [4] was over 20.6 µM.
With `CCCCOc1ccc(CC(=O)NO)cc1`, the activity change, negative = inhibition in experiment [1] is -22.1% and -10.8%. Also, the Potency in experiment [2] is 1.58 µM (active); in experiment [4], over 20.6 µM. The activity, negative = inhibition in experiment [3] is -9.96% and -7.15%.
As to `CC1=NN(c2ccccc2)C(=O)C1`, the activity change, negative = inhibition in experiment [1] is -7.19%. Moreover, the Potency in experiment [2] was 12.6 µM (active); in experiment [5] it was over 92 µM; in experiment [6] it was over 92 µM; in [7] it was over 92 µM; in experiment [8], over 92 µM; in experiment [9], over 92 µM. Also, the Potency in experiment [10] is over 92 µM; in experiment [4], > 46 µM and > 20.6 µM. The activity, negative = inhibition in experiment [3] is -2.54%.
In the case of `COc1cc(NS(=O)(=O)c2ccc(N)cc2)nc(OC)n1`, the activity change, negative = inhibition in experiment [1] was 1.62% and 1.87%. The Potency entry in [2] was “inactive”. For the same molecule, in [3], the activity, negative = inhibition was 9.03% and -4.46%. Further, the Potency in experiment [4] was over 20.6 µM.
Take `CCCOc1ccc(C(=O)OCCN(CC)CC)cc1N`: in experiment [1], the activity change, negative = inhibition was 5.39%. The Potency is 5.01 µM (active) in [2] and over 20.6 µM in [4]. For the same molecule, in [3], the activity, negative = inhibition is 1.44%.
`CCn1cc(C(=O)O)c(=O)c2cc(F)c(N3CCNCC3)nc21`: the activity change, negative = inhibition in experiment [1] is -5.75% and 5.53%. For the same molecule, in experiment [2], the Potency result was “inactive”. Also, the activity, negative = inhibition in [3] is 4.75% and 1.14%.
With `CCc1cc(C(N)=S)ccn1`, the activity change, negative = inhibition in experiment [1] is -4.73%. In addition, the Potency in [5], in experiment [6], in experiment [7], in experiment [8], in [9] and in experiment [10] was over 92 µM in each case. In experiment [4], the Potency was over 20.6 µM. Further, the activity, negative = inhibition in experiment [3] was -6.82%.
As for `Cc1cc(NS(=O)(=O)c2ccc(N)cc2)no1`, the activity change, negative = inhibition in experiment [1] is 3.59% and 0.387%. Also, the Potency in experiment [5], in [6], in experiment [7], in experiment [8], in experiment [9] and in experiment [10] was over 92 µM in each case. The Potency in experiment [4] is over 20.6 µM. Also, the activity, negative = inhibition in [3] was 2% and 5.36%.
Consider `Cc1cccc(Nc2ccncc2S(=O)(=O)NC(=O)NC(C)C)c1`, for which the activity change, negative = inhibition in experiment [1] is -9.3%. The Potency entry in [2] was “inactive”. Also, the activity, negative = inhibition in experiment [3] is -16.6%. Also, the Potency in experiment [4] is over 20.6 µM.
Regarding `Cc1cccc(N(C)C(=S)Oc2ccc3ccccc3c2)c1`, the activity change, negative = inhibition in experiment [1] is -6.52% and 9.03%. Also, the Potency is 2.51 µM (active) in experiment [2] and over 20.6 µM in [4]. Further, the activity, negative = inhibition in experiment [3] was 4.85% and -13.1%.
For `CC1=CC(=O)c2ccccc2C1=O`, the Potency was 0.158 µM (active) in experiment [2] and over 20.6 µM in experiment [4].
As for `O=C(O)c1cc(=O)[nH]c(=O)[nH]1`, the Potency in experiment [5], in experiment [6], in experiment [7], in [8], in [9] and in experiment [10] was over 92 µM in each case.
In the case of `CC[C@H](NC(C)C)[C@H](O)c1ccc(O)c2[nH]c(=O)ccc12`, in experiment [4], the Potency was over 46 µM.
Turning to `CN(C)c1ccc(C(=C2C=CC(=[N+](C)C)C=C2)c2ccc(N(C)C)cc2)cc1`, the Potency in experiment [5] was 5.35 µM (active); in experiment [6], 2.75 µM (active); in experiment [7], 5.18 µM (active); in experiment [8] it was 8.58 µM (active); in [9] it was 4.08 µM (active); in experiment [10], 1.8 µM (active).
`CCN(CC)CC#CCOC(=O)C(O)(c1ccccc1)C1CCCCC1` (stereo not drawn): the activity change, negative = inhibition in experiment [1] was -4.6%. For the same molecule, in [3], the activity, negative = inhibition is 0.633%. In addition, the Potency in experiment [4] was over 20.6 µM.
Regarding `N=C(N)c1ccc(OCCCCCOc2ccc(C(=N)N)cc2)cc1`, the Potency in experiment [8] was over 92 µM; in experiment [9], over 92 µM; in [10], over 92 µM; in [4] it was over 20.6 µM. Also, the activity, negative = inhibition in experiment [3] is 15.4%.
With `Cn1c(=O)c2c(ncn2CC(O)CO)n(C)c1=O` (stereo not drawn), the activity change, negative = inhibition in [1] was 2.4%. The activity, negative = inhibition in experiment [3] was 1.2%. The Potency in experiment [4] is over 20.6 µM.
As for `C1CCC(C(CC2CCCCN2)C2CCCCC2)CC1` (stereo not drawn), the activity change, negative = inhibition in experiment [1] was 22.4%. In addition, the activity, negative = inhibition in experiment [3] was 5.25%. Also, the Potency in experiment [4] was over 20.6 µM.
`O=C(O)c1cn(C2CC2)c2cc(N3CCNCC3)c(F)cc2c1=O`: the activity change, negative = inhibition in experiment [1] is 3.13%. For the same molecule, the activity, negative = inhibition in experiment [3] was 11.7%.
Consider `NC(N)=NC(N)=NCCc1ccccc1`, for which, in experiment [1], the activity change, negative = inhibition is 5.09% and 3.64%. The Potency in [6] was over 92 µM; in experiment [7], over 92 µM; in experiment [9], over 92 µM; in [10], over 92 µM; in experiment [4], over 20.6 µM. Moreover, the activity, negative = inhibition in [3] was 9.3% and 14.4%.
